# Experimental data from PubChem BioAssay (NCI).
# This is part of a sample that, as a whole, favours compounds with a hit. Of some 79,000 tested, about 15% had one in any assay. Values without a mark were called inactive. Activity calls are given as the source filed them. No stated cut-off is given here; in the data, active means growth inhibition above about 70%; inactive means the rest.
# Assays:
# [1] = NCI Yeast Anticancer Drug Screen. Data for the rad50 strain (AID 155);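 further: 0% = growth of vehicle-only cultures of the same strain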; settings: S. cerevisiae rad50 strain growth inhibition; at 50.0 µM; stronger effect = higher value
# Procedure, shortened: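 Compounds were tested on a yeast strain with an engineered DNA damage repair alteration; the reported value is growth inhibition normalised to vehicle treatment.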
# [2] = NCI Yeast Anticancer Drug Screen. Data for the mec2-1 strain (AID 157); settings: S. cerevisiae mec2-1 strain, at 50.0 µM, stronger effect = higher value
# Procedure, shortened: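 mec2-1 yeast strain, carrying an alteration in DNA damage repair or cell cycle control, was exposed to compounds; growth inhibition was measured relative to vehicle-treated controls.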
# [3] = NCI Yeast Anticancer Drug Screen. Data for the sgs1 mgt1 strain (AID 161);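 further: 0% = growth of cultures given vehicle only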; settings: S. cerevisiae sgs1 mgt1 strain, at 50.0 µM, stronger effect = higher value
# Procedure, shortened: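 Growth of a repair-deficient yeast mutant was monitored after compound treatment and expressed as inhibition relative to vehicle-treated cultures.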
# [4] = NCI Yeast Anticancer Drug Screen. Data for the cln2 rad14 strain (AID 165);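 further: 0% = growth equal to vehicle treated cultures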; settings: S. cerevisiae cln2 rad14 strain, at 50.0 µM, stronger effect = higher value
# Procedure, shortened: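 Yeast carrying cln2 and rad14 alterations (cell cycle control and DNA damage repair) were exposed to compounds. Growth inhibition was measured against vehicle-treated controls.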
# [5] = NCI Yeast Anticancer Drug Screen. Data for the bub3 strain (AID 167); settings: S. cerevisiae bub3 mutant strain, at 50.0 µM, stronger effect = higher value
# Procedure, shortened: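 Growth of a checkpoint-deficient yeast mutant is measured after compound exposure. Values represent inhibition relative to vehicle.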
# [6] = NCI Yeast Anticancer Drug Screen. Data for the mlh1 rad18 strain (AID 175); settings: S. cerevisiae mlh1 rad18 strain growth inhibition; at 50.0 µM; stronger effect = higher value
# Procedure, shortened: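 Growth inhibition of the yeast strain was measured after compound exposure and expressed relative to vehicle-treated controls. The strain carries defined defects in DNA damage repair.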
Compound,growth inhibition [1] [%],growth inhibition [2] [%],growth inhibition [3] [%],growth inhibition [4],growth inhibition [5] [%],growth inhibition [6] [%]
COc1cc([C@@H]2c3cc4c(cc3[C@H](OC(=O)CCCC(=O)O)[C@H]3COC(=O)[C@H]23)OCO4)cc(OC)c1OC,26.2,23.2,38.5,32.3%,10.9,33.6
CC(=O)NNc1nc(C)c(C(/C=C/c2ccc(Cl)cc2)=N\NS(=O)(=O)c2ccc(C)cc2)s1,26.1,2.9,19.6,23.2%,23.6,9.45
COc1ccc(C(O)(CCN2CCOCC2)c2ccc3c(c2)OCO3)cc1 (stereo unspecified),-8.4,9.2,-7.7,-47.4%,8.6,-0.3
CC1(C(Cl)Cl)C=CC(=O)c2ccccc21 (stereo unspecified),37,35.6,21.4,15.3%,12.3,4.9
Cn1ccnc1CCc1ccc(F)cc1F,-37.2,-20.8,-2.75,-0.15%,-2.2,-22.2
CCn1nnc2c(C(N)=O)ncn2c1=O,0.6,-38.7,-44.1,14.1%,-14.8,-16.6
Clc1cccc(NCNC2Nc3ccccc3N2)c1,39,20,6.6,-14.3%,18.1,27.9
CC(=O)Oc1ccccc1C(=O)OC(=O)c1ccccc1OC(C)=O,5.3,-10.2,-1.7,-9.85%,0,6.75
CC(=O)Nc1cc(C)c(C(=O)OC(=O)c2cc(C)c(NC(C)=O)cc2C)cc1C,22.4,-10.1,5.1,-57.6%,-0.85,6.2
Cc1cccc(CN(C)Cc2cc(Cl)cc(C)c2O)c1O,14.8,-1.6,1.1,-36%,-1.25,4.15
C=C1N(c2cc(OC)c(OC)c(OC)c2)C(=O)OC12CCCCC2,-4.05,5.4,0.2,38.7%,-0.3,1.4
C=C(Cl)COC(=O)C(C)O (stereo unspecified),3,-12.2,-7.55,24.4%,-7.4,8.95
O=C(O)C1C2C3CCC(C3)C12 (stereo unspecified),2.7,16.4,8.2,34.6%,-4.9,1.95
C[Si](C)(OCCS(=O)(=O)O)C1S(=O)(=O)OCCOS1(=O)=O,-18.7,-21.4,-12.9,8.6%,-16.8,-18.4
O=c1[nH]cnc2ccccc12,39,-1.55,0.2,-7.3%,16.6,14.7
O=[N+]([O-])c1ccc(S(=O)(=O)c2ccc(N=Cc3ccc(C=Nc4ccc(S(=O)(=O)c5ccc([N+](=O)[O-])cc5)cc4)cc3)cc2)cc1,6.85,3.25,1.15,-5.45%,-4.55,-5.85
O=NN(CCCl)C(=O)NC1CCC(CC2CCC(NC(=O)N(CCCl)N=O)CC2)CC1 (stereo unspecified),24.9,5.6,8.05,29.5%,-6.45,10.6
Cc1nc2c3c4c(sc3nc(C)n2n1)CCCC4,1,10.3,22.2,80.4% (active),7.3,12
COc1ccc2ccc3c(OC(C)=O)ccc(CCN(C)C(C)=O)c3c2c1OC(C)=O,19.1,25.9,18.9,31.5%,2.25,4.85
N#CC(c1ccc(N)cc1)c1ccc(F)cc1 (stereo unspecified),15.6,-16.8,22.2,27.2%,-0.6,26.2
O=C(O)/C=C/c1ccccc1Br,20.8,3.5,12.7,8.3%,-8.7,-17.4

Compound,growth inhibition [1] [%],growth inhibition [2] [%],growth inhibition [3] [%],growth inhibition [4],growth inhibition [5] [%],growth inhibition [6] [%]
CCOC(=O)c1nc2c(n(O)c1=N)CCC/C2=N\O,4.1,-1.6,-8.8,14.2%,3.8,5.45
COc1c(Cl)cc([N+](=O)[O-])cc1C(=O)O,6.4,25.9,-3.55,-15.7%,15.6,16.9
CC(=C(C#N)C#N)c1ccccc1,11,2.5,13.1,6.45%,2.8,5.45
CC(C)CC(N)C(=O)NC(Cc1c[nH]c2ccccc12)C(N)=O (stereo unspecified),-8.85,3.35,18.1,-2.4%,22.4,10.5
c1cncc([O][Ge]([O]c2cccnc2)([O]c2cccnc2)[O]c2cccnc2)c1,8.6,15.8,31,24.1%,3,35.8
O=C1CCCC/C1=C/c1ccccc1,6,18.9,-3.3,-19.1%,-11.9,8.05
OCC(O)C(O)Cc1cnc(C(O)C(O)C(O)CO)cn1 (stereo unspecified),6.65,5.65,-6.95,-20.2%,-9.45,6.4
O=C/C=C/C=C/C=C/c1ccccc1,32.6,-6.15,14.4,13.7%,-5.25,27.6
Cc1cc(=O)oc2c(C)c(O)ccc12,0,-16.5,-3.15,13.7%,-16.6,16.4
CCN1C(=O)/C(=C/c2cc([N+](=O)[O-])ccc2OCC(=O)O)SC1=S,-1.85,-11.3,3.5,-42.8%,2.55,1.4
CCCCC#CCC#Cc1ccccc1,-4.3,5.25,6.85,23.2%,-10.9,10.1
OCC1=CCCCC1,6.95,1.85,-6.65,12.7%,-14.5,0.25
CN(Cc1ccccc1)c1ccccn1,-12.9,-21.8,-18.9,-2.05%,-12.7,8.85
O=C(OCC(OC(=O)c1ccccc1)C(OC(=O)c1ccccc1)C(O)C(O)CO)c1ccccc1 (stereo unspecified) (tested in a mixture with another compound),-6.8,-4.1,9.55,-17.9%,-12.2,28.6
CCOC(=O)c1c(C)c2c(n1C)CC/C(=C\N1CCOCC1)C2=O,11.3,13.1,13.6,-13.8%,14.5,15.2
COC1=C(C(c2cc(OC)c(OC)c(OC)c2)c2cc3c(cc2OC)OCO3)C(=O)OC1 (stereo unspecified),-18.6,-5.9,-2.9,6.25%,1.1,13.4
CC(C)NCC1CCCO1 (stereo unspecified),-6.65,-23.2,-16.4,4.9%,-5.7,-7.85
O=C1c2ccccc2C(=O)N1CCn1nc(-c2ccccc2)cc(-c2ccccc2)c1=O,1.85,-2.35,-25.5,7.9%,39,-8.6
C[CH2][Sn]([CH2]C)([O]C(=O)c1ccc(F)cc1)[O][Sn]([CH2]C)([CH2]C)[O]C(=O)c1ccc(F)cc1,-7.3,-2.8,-16.4,23.6%,12.6,-9.05
CN(C)c1ccccc1CN1CCCN(Cc2ccccc2N(C)C)C1c1ccncc1,-16.3,-10.1,-12.3,-0.25%,-16.2,-1.55
